A selection: hits, their analogues and other compounds. The true share with any hit is near 3.8%.
IDH1 R132H inh: blocks human mutant IDH1 R132H enzyme; AID 602179; 390,000 compounds, 0.093% hits; IDH1-R132H enzyme, NADPH consumption, diaphorase/resazurin fluorescence; Potency, µM (titrated, usually from 76.6 µM), for inactives: at the top dose activity change, negative = inhibition, most hits filed as inhibitors; note: % is set by controls: 0 for no effect and ±100 for the full control effect; nearly all actives have a fitted effect of over 65% in size
Target sequence (O75874 whole entry R132H, stated change not applied): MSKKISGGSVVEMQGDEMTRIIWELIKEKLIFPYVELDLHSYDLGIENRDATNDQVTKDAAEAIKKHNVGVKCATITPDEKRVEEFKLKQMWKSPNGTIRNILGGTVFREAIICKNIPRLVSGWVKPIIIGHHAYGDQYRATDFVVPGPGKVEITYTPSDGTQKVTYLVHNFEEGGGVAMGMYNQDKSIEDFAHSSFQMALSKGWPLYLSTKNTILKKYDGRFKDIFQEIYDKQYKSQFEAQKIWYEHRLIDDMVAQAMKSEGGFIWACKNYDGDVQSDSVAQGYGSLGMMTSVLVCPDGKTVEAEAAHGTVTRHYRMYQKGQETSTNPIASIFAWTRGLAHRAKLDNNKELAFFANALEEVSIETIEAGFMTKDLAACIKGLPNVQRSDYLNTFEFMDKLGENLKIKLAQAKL
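IDH1-R132H (0.5 ug/mL) preincubated 30 min with compound, then NADPH (0.016 mM) and alpha-KG (2 mM) added; 80 min at RT, pH 7.5. Remaining NADPH coupled via diaphorase/resazurin to fluorescence (540/590 nm); concentration-response curves normalized to no-enzyme control.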
ELG1 repair inh: inhibitors of ELG1-dependent DNA repair in HEK293T cells; Potency, µM (doses to about 46.1 µM), inactives show at the highest dose activity change, negative = inhibition, hits mostly inhibitors; 330,000 compounds, 2.3% hits; HEK293T ELG1-luciferase reporter, luminescence, 16 h; DNA damage induced by 5-fluorouridine; note: % is set by controls: 0 for no effect and ±100 for the full control effect; nearly all actives have a fitted effect of over 55% in size
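Step one: seed 2,000 cells per well. Step two: pin-transfer compound or DMSO alongside 5-fluorouridine. Step three: incubate 16 hr, 37 °C, 5% CO2. Step four: add ONE-Glo, wait 30 min, read luminescence.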
Nrf2 ARE act: activators of Nrf2 (ARE) signaling | AREc32 ARE-luciferase reporter (MCF7-derived line), luminescence, 24 h | Potency, µM (titrated, usually from 46.1 µM), inactives show top-dose activation, most hits filed as activators | 410,000 compounds, 0.31% hits | AID 624171; note: % of control where 0% means no effect; nearly all actives have a fitted effect of over 65% in size
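Luminescent ARE reporter assay in AREc32_Fluc cells: overnight plating at 37 deg C, 24 hr compound incubation, Steady-Glo added, 30 min RT before reading.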
A549 tox: counter-screen for Nrf2 inhibitors: cytotoxicity in A549 cells. A549 ARE-Fluc cells, CellTiter-Fluor viability, 18-24 h. Potency, µM (titrated, usually from 46 µM), for inactives: at the highest dose activity change, negative = cytotoxicity, most hits filed as inhibitors. 390,000 compounds, 0.16% hits; note: % is set by controls: 0 for no effect and ±100 for the full control effect
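Cytotoxicity counterscreen: CellTiter-Fluor fluorescence was measured in A549 ARE_Fluc cells after 18-24 h of compound exposure in a concentration series. The subsequent BugLite luminescent read reports ARE-luciferase activity.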
Nrf2 block: Nrf2 pathway inhibition | A549 ARE-Fluc reporter, luciferase luminescence, 18-24 h | Potency, µM (doses to about 46 µM), without a hit: top-dose activity change, negative = inhibition, hits mostly inhibitors | 360,000 compounds, 2.1% hits | AID 504444; note: % is set by controls: 0 for no effect and ±100 for the full control effect; nearly all actives have a fitted effect of over 60% in size
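Nrf2 activity is the BugLite luminescence, read 15 min after reagent at room temperature, following CellTiter-Fluor cytotoxicity readout (30 min, 37C). Compound titrations were applied for 18-24 h to 5000 A549 ARE_Fluc cells/well in 5% FBS OPTI-MEM.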
Starred values were filed as active, the others as inactive. Calls come from the whole dose curve; as a rule, active = well fitted curve in the direction sought with a large enough effect; inconclusive = small, poorly fitted or top-dose-only effect, or another doubt; inactive = no such curve, though single readings can be large; an effect the other way counts as inactive or inconclusive. Potency is the fitted concentration of half-maximal effect.

How did COc1ccc(N2CCN(c3ncnc4scc(-c5ccc(C)cc5)c34)CC2)cc1 do in these assays?
IDH1 R132H inh: -2%; ELG1 repair inh: inconclusive; Nrf2 ARE act: 5%; A549 tox: 12%; Nrf2 block: -22%

Results for Cc1ccc(CNC(=O)c2ccc(Cn3c(=O)c4ccccc4n(CC(=O)Nc4ccc(C)cc4)c3=O)cc2)cc1 ?
IDH1 R132H inh: -12%; Nrf2 ARE act: 0%; A549 tox: -4%; Nrf2 block: -8%

Results for COc1ccc(C(=O)N2CCC3(CC2)NCCc2[nH]cnc23)cc1 ?
IDH1 R132H inh: -5%; ELG1 repair inh: 13%; Nrf2 ARE act: 0%; A549 tox: 7%; Nrf2 block: -18%

Results for Cc1nc2sc(C(=O)N(C)Cc3ccccc3)c(NC(=O)c3ccccc3)c2c(C)c1Cl ?
Nrf2 ARE act: -1%; A549 tox: -2%; Nrf2 block: 18%

Results for C=CCNC(=O)CC1C(=O)NCCN1Cc1ccc(-c2ccccc2)cc1 (stereo not drawn) ?
IDH1 R132H inh: 3%; ELG1 repair inh: -3%; Nrf2 ARE act: -1%; A549 tox: 2%; Nrf2 block: -15%

How did Cc1nn(-c2ccccc2)c(N2CCCC2)c1/C=N/NC(=O)c1cc(-c2ccccn2)nc2ccccc12 do in these assays?
IDH1 R132H inh: 1%; ELG1 repair inh: 8.2µM*; Nrf2 ARE act: 3%; A549 tox: -13%; Nrf2 block: -9%

How did CCCC(/C=C/c1ccc(OC(C)=O)cc1)=C1/c2ccccc2C(=O)N1c1ccccc1 do in these assays?
IDH1 R132H inh: 10%; ELG1 repair inh: -14%; Nrf2 ARE act: 11µM*; A549 tox: -13%; Nrf2 block: -6%

How did COc1cc(OC)c(N(C)C(=O)c2c(C)oc3ncn(CC(C)C)c(=O)c23)cc1Cl do in these assays?
IDH1 R132H inh: -16%; Nrf2 ARE act: 1%; A549 tox: -2%; Nrf2 block: 20%

What do the screens show for `Clc1ccccc1N1CCN(c2ncnc3c2c(-c2ccccc2)cn3-c2ccccc2)CC1`?
IDH1 R132H inh: 3%; Nrf2 ARE act: 2%; A549 tox: 13%

What do the screens show for `CCOC(=O)N1CCC(NC(=O)c2cc(-c3ccc(F)cc3)[nH]c2C)CC1`?
IDH1 R132H inh: 2%; ELG1 repair inh: -25%; Nrf2 ARE act: 4%; A549 tox: -29%; Nrf2 block: 23µM*

How did Fc1cc(F)cc(Nc2nc(NC3CCCC3)nc(C3CO3)n2)c1 (stereo not drawn) do in these assays?
A549 tox: 2%; Nrf2 block: 12%

What do the screens show for `CCC(=O)N1CCc2cc(S(=O)(=O)CCC(=O)Nc3cc(Cl)ccc3OC)ccc21`?
IDH1 R132H inh: -4%; Nrf2 ARE act: 11%; A549 tox: 0%; Nrf2 block: -8%

Results for CN(C)CCNC(=O)Cc1ccc(NC(=O)N2CCCCc3ccccc32)cc1 ?
IDH1 R132H inh: -7%; Nrf2 ARE act: -1%; A549 tox: -1%; Nrf2 block: inconclusive

Results for COc1cccc(C(=O)Nc2ccc(-c3nc4ccccc4s3)cc2Cl)c1 ?
Nrf2 ARE act: 5%; A549 tox: 2%

How did O=C(/C=C/c1ccc(OCCCF)cc1)Nc1ccnc(-c2cccnc2)n1 do in these assays?
IDH1 R132H inh: -2%; ELG1 repair inh: 7.3µM*; Nrf2 ARE act: 0%; A549 tox: -7%; Nrf2 block: inconclusive

Results for N#C/C(=C\c1cccc(NC(=O)c2ccccc2Cl)c1)C(=O)NCCc1ccccc1 ?
IDH1 R132H inh: -16%; ELG1 repair inh: 15µM*; Nrf2 ARE act: inconclusive; A549 tox: 20%; Nrf2 block: 10%

Results for O=C(Nc1ccc(N2CCN(C(=O)c3cccs3)CC2)cc1)c1ccc(F)cc1 ?
IDH1 R132H inh: 0%; ELG1 repair inh: 18µM*; Nrf2 ARE act: 0%; A549 tox: -4%; Nrf2 block: inconclusive

What do the screens show for `CCOC(=O)C(C)Sc1nc(N2CCOCC2)c2c(c1C#N)CC(C)(C)OC2` (stereo not drawn)?
IDH1 R132H inh: -4%; Nrf2 ARE act: 0%; A549 tox: 3%; Nrf2 block: 4%

How did CC(C)(C)OC(=O)N1CCC(C(=O)Nc2cccc(C(=O)NCCCc3ccccc3)c2)CC1 do in these assays?
IDH1 R132H inh: -8%; Nrf2 ARE act: 5%; A549 tox: -6%; Nrf2 block: 23µM*

How did COc1cc(/C=C/C(=O)c2ccc(O)cc2)ccc1OCC#N do in these assays?
IDH1 R132H inh: -6%; ELG1 repair inh: inconclusive; Nrf2 ARE act: inconclusive; A549 tox: inconclusive; Nrf2 block: 26µM*

How did O=C(CCCCCNc1nc(=S)[nH]c2ccccc12)NCCc1c[nH]c2ccccc12 do in these assays?
IDH1 R132H inh: 10%; ELG1 repair inh: 18µM*; Nrf2 ARE act: 4%; A549 tox: -17%; Nrf2 block: -18%

How did NS(=O)(=O)c1ccc(-c2c(-c3ccccc3)sc3ccccc23)cc1 do in these assays?
IDH1 R132H inh: -11%; ELG1 repair inh: inconclusive; Nrf2 ARE act: 1%; A549 tox: 0%; Nrf2 block: 7%

How did CSc1ccc(C2c3[nH]c4ccccc4c3CCN2C(=O)CCC2CCCC2)cc1 (stereo not drawn) do in these assays?
IDH1 R132H inh: -7%; Nrf2 ARE act: 0%; A549 tox: 7%

How did COc1ccc(OC)c(NC(=O)CN(c2ccc(C)cc2)S(=O)(=O)c2c(C)noc2C)c1 do in these assays?
IDH1 R132H inh: 5%; ELG1 repair inh: inconclusive; Nrf2 ARE act: -1%; A549 tox: -5%; Nrf2 block: inconclusive

What do the screens show for `CN(c1ccccc1)S(=O)(=O)c1cccc(NC(=O)c2cc(=O)c3ccccc3o2)c1`?
IDH1 R132H inh: -2%; ELG1 repair inh: 15µM*; Nrf2 ARE act: -1%; A549 tox: -8%; Nrf2 block: inconclusive

What do the screens show for `CC(=O)Nc1ccc(-c2nnc3n(Cc4ccc(C)cc4)c(=O)c4ccccc4n23)cc1`?
IDH1 R132H inh: 16%; Nrf2 ARE act: 3%; A549 tox: 5%; Nrf2 block: 18%

What do the screens show for `CCOc1c2c(c(-c3ccc4c(c3)OCO4)c3cc(OC)c(OC)cc13)C(=O)OC2`?
A549 tox: 2.9µM*; Nrf2 block: 1.8µM*

What do the screens show for `COc1cccc(OC)c1C(=O)Nc1cc(C)nn1-c1nc2ccccc2[nH]1`?
IDH1 R132H inh: inconclusive; ELG1 repair inh: inconclusive; Nrf2 ARE act: 3%; A549 tox: inconclusive; Nrf2 block: inconclusive

How did COc1ccc(CNC(=O)CCc2ccc(S(=O)(=O)N3CCCCCC3)cc2)cc1OC do in these assays?
IDH1 R132H inh: 11%; ELG1 repair inh: -20%; Nrf2 ARE act: 0%; A549 tox: 4%; Nrf2 block: -6%

What do the screens show for `O=C1CCc2cc(S(=O)(=O)Nc3ccncc3)ccc2N1`?
A549 tox: 0%; Nrf2 block: 11%
